This passage reports Potency and outcome results from PubChem BioAssay (Tox21).

Experiment [1] in a line: qHTS assay to identify small molecule antagonists of the thyroid receptor (TR) signaling pathway - cell viability counter screen (AID 743064). Further: nearly all actives have a fitted effect of over 50% in size. Further: potency means the concentration at half of the fitted maximal effect. The essentials: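 In rat pituitary GH3.TRE-Luc reporter cells co-exposed to compound and 1 nM T3 for 23.5 h, cytotoxicity was assessed with CellTiter-Fluor in the same wells, read by fluorescence.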
A short description of experiment [2]: qHTS assay to identify small molecule antagonists of the thyroid receptor (TR) signaling pathway (AID 743065). Further: nearly all actives have a fitted effect of over 55% in size. Further: potency means the concentration at half of the fitted maximal effect. The method in brief: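 Antagonism measured as loss of luciferase signal in GH3 cells stably carrying a TRE-luciferase reporter, co-treated with compound and T3 (1 nM final) for 23.5 h at 37 C. Viability was read in the same well by CellTiter-Fluor.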

The test system of experiment [3] is thyroid hormone receptor (rat, GH3 cells). Kind of experiment: qHTS assay to identify small molecule agonists of the thyroid receptor (TR) signaling pathway (AID 743066; calls by dose curve).
Experiment [4] has as its target Estrogen receptor (Homo sapiens) (UniProt P03372). The experiment can be described thus: qHTS assay to identify small molecule antagonists of the estrogen receptor alpha (ER-alpha) signaling pathway (AID 743069; active means well fitted curve in the direction sought with a large enough effect in the signal ratio in the repeat runs, not every such curve was filed as active; inconclusive means weak or mixed curves, or effect the other way; inactive means no such curve, though single readings can be large or run the other way; the % refers to the signal ratio). The essentials:
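Compound effects are measured against 17beta-estradiol stimulation in HEK293 cells with a UAS-controlled beta-lactamase reporter for ER-alpha. Exposure lasts 18 hr at 37C; LiveBLAzer B/G FRET substrate follows for 2 hr at room temperature.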

Experiment [5] is described as follows: qHTS assay to identify small molecule antagonists of the estrogen receptor alpha (ER-alpha) signaling pathway - cell viability counter screen (AID 743074; calls by dose curve;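 further: HEK293 cells carrying ER-alpha-UAS-bla reporter stimulated with 17beta-estradiol; nearly all actives have a fitted effect of over 45% in size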).
The target in experiment [6] is Estrogen receptor (Homo sapiens) (UniProt P03372). The experiment can be described thus: qHTS assay to identify small molecule agonists of the estrogen receptor alpha (ER-alpha) signaling pathway (AID 743075; calls by dose curve; further: potency means the concentration at half of the fitted maximal effect).
Chain of Estrogen receptor (Homo sapiens) (P03372 whole entry, looked up): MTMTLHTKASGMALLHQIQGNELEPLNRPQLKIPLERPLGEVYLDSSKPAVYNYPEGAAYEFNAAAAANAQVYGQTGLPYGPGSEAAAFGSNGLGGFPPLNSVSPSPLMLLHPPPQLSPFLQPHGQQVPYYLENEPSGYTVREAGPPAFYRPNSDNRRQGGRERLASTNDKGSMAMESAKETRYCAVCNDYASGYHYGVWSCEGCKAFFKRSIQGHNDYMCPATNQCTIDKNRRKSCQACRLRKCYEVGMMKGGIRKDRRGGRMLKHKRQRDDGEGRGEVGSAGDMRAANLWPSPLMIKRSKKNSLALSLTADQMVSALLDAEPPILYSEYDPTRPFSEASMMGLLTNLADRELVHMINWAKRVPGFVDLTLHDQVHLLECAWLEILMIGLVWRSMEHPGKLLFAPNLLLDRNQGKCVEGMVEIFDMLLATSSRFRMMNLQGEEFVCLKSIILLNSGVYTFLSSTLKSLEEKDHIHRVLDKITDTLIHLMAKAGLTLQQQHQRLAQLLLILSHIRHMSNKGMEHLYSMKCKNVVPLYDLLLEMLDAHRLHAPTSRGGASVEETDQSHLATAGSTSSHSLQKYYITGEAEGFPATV
The target is the same in experiment [7]. The experiment can be described thus: qHTS assay to identify small molecule agonists of the estrogen receptor alpha (ER-alpha) signaling pathway using the BG1 cell line (AID 743079). Further: nearly all actives have a fitted effect of over 20% in size. Further: potency means the concentration at half of the fitted maximal effect.
The nature of experiment [8]: qHTS assay to identify small molecule antagonists of the estrogen receptor alpha (ER-alpha) signaling pathway using the BG1 cell line (AID 743080; calls by dose curve; further: series mostly up to about 70 µM; nearly all actives have a fitted effect of over 25% in size). The method in brief: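 Antagonist mode: compounds in DMSO were pinned onto BG1-Luc-4E2 cells alongside 17beta-estradiol agonist, incubated 21.5 h, and ERE-driven luciferase measured with ONE-Glo. Cytotoxicity was multiplexed using CellTiter-Fluor fluorescence.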

A short description of experiment [9]: qHTS assay to identify small molecule antagonists of the estrogen receptor alpha (ER-alpha) signaling pathway using the BG1 cell line - cell viability counter screen (AID 743081).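 Further: compound given together with 17beta-estradiol as the ER stimulus; series mostly up to about 70 µM; nearly all actives have a fitted effect of over 45% in size.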
Another experiment addresses Aromatase (Homo sapiens) (UniProt P11511). Kind of experiment: qHTS assay to identify aromatase inhibitors (AID 743083). Further: series mostly up to about 70 µM; nearly all actives have a fitted effect of over 55% in size.

A structure can be active in one record and inactive in another. The source made the active and inactive calls. Unless noted, the call rests on the fitted dose curve; in most records, active means well fitted curve in the direction sought with a large enough effect in the repeat runs; inconclusive means weak or mixed curves; inactive means no such curve, though single readings can be large; an effect the other way counts as inactive or inconclusive.

Chain of Aromatase (Homo sapiens) (P11511 whole entry, looked up): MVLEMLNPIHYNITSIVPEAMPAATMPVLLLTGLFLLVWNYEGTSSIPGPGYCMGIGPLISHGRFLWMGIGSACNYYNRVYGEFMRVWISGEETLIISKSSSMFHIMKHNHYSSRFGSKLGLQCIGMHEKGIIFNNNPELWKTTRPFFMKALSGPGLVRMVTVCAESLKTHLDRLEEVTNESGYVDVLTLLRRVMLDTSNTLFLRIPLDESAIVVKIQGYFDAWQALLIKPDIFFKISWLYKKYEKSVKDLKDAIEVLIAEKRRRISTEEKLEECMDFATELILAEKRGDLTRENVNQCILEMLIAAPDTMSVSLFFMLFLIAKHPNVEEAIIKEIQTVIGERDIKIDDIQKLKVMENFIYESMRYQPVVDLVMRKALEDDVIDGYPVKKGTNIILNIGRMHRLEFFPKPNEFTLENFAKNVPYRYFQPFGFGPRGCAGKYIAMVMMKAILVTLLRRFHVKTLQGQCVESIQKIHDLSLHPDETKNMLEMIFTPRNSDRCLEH

For the compound `Cc1ccc(C(N)=O)cc1N`, the Potency result in experiment [1], in experiment [2], in [3], in experiment [4], in [6] and in [7] was “inactive” in each case. The Potency result (in experiment [8]; in experiment [9]; with Aromatase (Homo sapiens)) was “inactive” in each case. The compound was classed as inactive in [5].

Consider `Nc1nc(N)c2nc(CNc3ccc(C(=O)N[C@@H](CCC(=O)O)C(=O)O)cc3)cnc2n1`, for which the Potency entry in [1], in [3], in [4], in experiment [6], in experiment [7] and in experiment [8] was “inactive” in each case. Moreover, the Potency entry (in experiment [9]; with Aromatase (Homo sapiens)) was “inactive” each time. The Potency in experiment [2] was 0.0571 µM (active). The result in [5] was inactive.

Consider `C=C(C)C(=O)OCCN(C)C`, for which the Potency result in [1], in experiment [2], in experiment [3], in experiment [4], in [6] and in [7] was “inactive” each time. The Potency entry (in experiment [8]; in experiment [9]; in the experiment with Aromatase (Homo sapiens)) was “inactive” throughout. Besides, the result in experiment [5] was inactive.

Turning to `Cc1ncsc1CCO`, the Potency entry in experiment [1], in experiment [2], in experiment [3], in experiment [4], in experiment [6] and in experiment [7] was “inactive” throughout. Moreover, the Potency entry (in [8]; in experiment [9]; with Aromatase (Homo sapiens)) was “inactive” in each case. In addition, in experiment [5], the result was inactive.

`COc1ccc([C@@H]2Sc3ccccc3N(CCN(C)C)C(=O)[C@@H]2OC(C)=O)cc1`: the Potency in [1] is 23.7 µM (active).

As for `O=C(Cl)c1ccc([N+](=O)[O-])cc1`, the Potency entry in experiment [1], in [2], in experiment [3], in experiment [4], in experiment [6] and in [7] was “inactive” throughout. In addition, the Potency result (in experiment [8]; in experiment [9]; with Aromatase (Homo sapiens)) was “inactive” in each case. Besides, the call in experiment [5] was inactive.

Consider `CC(C(=O)O)c1ccc(-c2ccccc2)c(F)c1` (centres undefined), for which the Potency result in [1], in experiment [2], in [3], in experiment [4], in experiment [6] and in experiment [8] was “inactive” throughout. The Potency result (in experiment [9]; in the experiment with Aromatase (Homo sapiens)) was “inactive” each time. The outcome in [5] was inactive. In addition, the Potency in [7] was 4.52 µM (active) and inactive.

Take `CC(=O)SCc1ccco1`: the Potency entry in experiment [1], in experiment [2], in [3], in experiment [4], in experiment [6] and in experiment [7] was “inactive” throughout. Besides, the Potency result (in experiment [8]; in experiment [9]; with Aromatase (Homo sapiens)) was “inactive” throughout. Besides, in [5], the result was inactive.

Regarding `CCCCCCCCC(CO)CCCCCC` (centres undefined), the Potency result in [1], in [2], in experiment [3], in experiment [4], in experiment [6] and in experiment [7] was “inactive” throughout. The Potency entry (in [8]; in [9]; with Aromatase (Homo sapiens)) was “inactive” throughout. Also, the result in experiment [5] was inactive.

`CC(=O)NCCCS(=O)(=O)O`: the Potency result in experiment [1], in experiment [2], in [3], in experiment [4], in experiment [6] and in [7] was “inactive” each time. For the same compound, the Potency entry (in experiment [8]; in [9]; with Aromatase (Homo sapiens)) was “inactive” in each case. The outcome in experiment [5] was inactive.

Regarding `N=C(N=C(N)N)N1CCOCC1`, the Potency result in experiment [1], in [2], in experiment [3], in experiment [4], in experiment [6] and in experiment [7] was “inactive” in each case. The Potency result (in [8]; in [9]; with Aromatase (Homo sapiens)) was “inactive” each time. In experiment [5], the compound was called inactive.

On to `c1ccc(CNCc2ccccc2)cc1`, for which the Potency result in [1], in experiment [2], in experiment [3], in experiment [4], in experiment [6] and in [7] was “inactive” throughout. Further, the Potency result (in experiment [8]; in experiment [9]; with Aromatase (Homo sapiens)) was “inactive” throughout. In addition, the compound was called inactive in experiment [5].

Consider `O=c1c2ccccc2nnn1CCl`, for which the Potency entry in experiment [1], in experiment [2], in experiment [3], in experiment [4], in [6] and in experiment [7] was “inactive” each time. The Potency result (in experiment [8]; in experiment [9]; with Aromatase (Homo sapiens)) was “inactive” throughout. Besides, the outcome in [5] was inactive.

With `CCCCCCCCCCCCCCC1CO1` (centres undefined), the Potency entry in experiment [1], in experiment [2], in [3], in experiment [4], in experiment [6] and in experiment [7] was “inactive” throughout. Further, the Potency entry (in [8]; in experiment [9]; with Aromatase (Homo sapiens)) was “inactive” throughout. Moreover, the outcome in experiment [5] was inactive.

Consider `CCCc1ccccc1`, for which the Potency result in experiment [1], in [2], in experiment [3], in experiment [4], in experiment [6] and in [7] was “inactive” each time. In addition, the Potency result (in [8]; in experiment [9]; with Aromatase (Homo sapiens)) was “inactive” each time. Also, the compound was called inactive in experiment [5].

As for `CCCCCCCCCC=O`, the Potency result in [1], in experiment [2], in experiment [3], in [6], in experiment [8] and in [9] was “inactive” throughout. Also, the Potency result with Aromatase (Homo sapiens) was “inactive”. In experiment [5], the compound was called inactive.

Consider `CC(C)(C)C1CCCCC1O` (centres undefined), for which the Potency entry in experiment [1], in experiment [2], in experiment [3], in [4], in experiment [6] and in experiment [7] was “inactive” in each case. Further, the Potency result (in experiment [8]; in experiment [9]; with Aromatase (Homo sapiens)) was “inactive” each time. Also, the compound was classed as inactive in [5].

For the compound `CC1=CC(=O)/C(=C(/C)O)C(=O)O1`, the Potency entry in experiment [1], in experiment [2], in experiment [3], in experiment [4], in experiment [6] and in experiment [8] was “inactive” throughout. Moreover, the Potency result (in [9]; in the experiment with Aromatase (Homo sapiens)) was “inactive” in each case. The outcome in experiment [5] was inactive.

Take `CN1CCC[C@@H]1c1cccnc1`: the Potency entry (in experiment [1]; in experiment [2]; in [3]; in [8]; in [9]; with Aromatase (Homo sapiens)) was “inactive” in each case. The result in [5] was inactive.

In the case of `CC(=O)[C@@]1(O)CC[C@H]2[C@@H]3C[C@H](C)C4=CC(=O)CC[C@]4(C)[C@H]3CC[C@@]21C`, the Potency entry (in [1]; in [3]; in experiment [6]; in [9]; in the experiment with Aromatase (Homo sapiens)) was “inactive” in each case. In addition, the Potency in [2] was 11.9 µM (active). Moreover, the compound was called inactive in experiment [5].

`CC(CN)CCCN` (centres undefined): the Potency result in [1], in [2], in experiment [3], in [4], in experiment [6] and in [8] was “inactive” each time. The Potency result (in experiment [9]; with Aromatase (Homo sapiens)) was “inactive” in each case. Also, in experiment [5], the call was inactive.

Consider `Cc1ccccc1N=Nc1ccc(N=Nc2c(O)ccc3ccccc23)c(C)c1`, for which the Potency entry (in [1]; in experiment [2]; in experiment [3]; in [4]; in experiment [8]; with Aromatase (Homo sapiens)) was “inactive” each time. The outcome in [5] was inactive. Also, the Potency was 10.7 µM [inconclusive] (active) in experiment [6] and 8.41 µM (active) in experiment [7].

`O=C(NN1CCCC1)NS(=O)(=O)c1ccc(Cl)cc1`: the Potency entry in [1], in [2], in experiment [3], in experiment [4], in [6] and in experiment [7] was “inactive” in each case. The Potency entry (in experiment [8]; with Aromatase (Homo sapiens)) was “inactive” throughout. The result in [5] was inactive.

Take `O=C1c2cccc(O)c2C(=O)c2c(O)cc(CO)cc21`: the Potency entry (in experiment [1]; in experiment [2]; in [3]; in experiment [6]; in experiment [9]; with Aromatase (Homo sapiens)) was “inactive” each time. The compound was called inactive in experiment [5].

On to `Nc1ccc(C(=O)Nc2ccccc2N)cc1`, for which the Potency in [1] is 18.8 µM (active); in [2], 29.8 µM (active); in experiment [7] it was 33.5 µM (active). For the same compound, the Potency entry (in experiment [3]; in experiment [6]; in [9]; with Aromatase (Homo sapiens)) was “inactive” in each case. In experiment [5], the call was inactive.
